{"source": "PubChem BioAssay (EPA / NIEHS)", "key": {"[1]": {"target": "Agonist Androgen Response Element (ARE), AR (gene 367) (UniProt P10275)", "sequence (P10275 whole entry, looked up)": "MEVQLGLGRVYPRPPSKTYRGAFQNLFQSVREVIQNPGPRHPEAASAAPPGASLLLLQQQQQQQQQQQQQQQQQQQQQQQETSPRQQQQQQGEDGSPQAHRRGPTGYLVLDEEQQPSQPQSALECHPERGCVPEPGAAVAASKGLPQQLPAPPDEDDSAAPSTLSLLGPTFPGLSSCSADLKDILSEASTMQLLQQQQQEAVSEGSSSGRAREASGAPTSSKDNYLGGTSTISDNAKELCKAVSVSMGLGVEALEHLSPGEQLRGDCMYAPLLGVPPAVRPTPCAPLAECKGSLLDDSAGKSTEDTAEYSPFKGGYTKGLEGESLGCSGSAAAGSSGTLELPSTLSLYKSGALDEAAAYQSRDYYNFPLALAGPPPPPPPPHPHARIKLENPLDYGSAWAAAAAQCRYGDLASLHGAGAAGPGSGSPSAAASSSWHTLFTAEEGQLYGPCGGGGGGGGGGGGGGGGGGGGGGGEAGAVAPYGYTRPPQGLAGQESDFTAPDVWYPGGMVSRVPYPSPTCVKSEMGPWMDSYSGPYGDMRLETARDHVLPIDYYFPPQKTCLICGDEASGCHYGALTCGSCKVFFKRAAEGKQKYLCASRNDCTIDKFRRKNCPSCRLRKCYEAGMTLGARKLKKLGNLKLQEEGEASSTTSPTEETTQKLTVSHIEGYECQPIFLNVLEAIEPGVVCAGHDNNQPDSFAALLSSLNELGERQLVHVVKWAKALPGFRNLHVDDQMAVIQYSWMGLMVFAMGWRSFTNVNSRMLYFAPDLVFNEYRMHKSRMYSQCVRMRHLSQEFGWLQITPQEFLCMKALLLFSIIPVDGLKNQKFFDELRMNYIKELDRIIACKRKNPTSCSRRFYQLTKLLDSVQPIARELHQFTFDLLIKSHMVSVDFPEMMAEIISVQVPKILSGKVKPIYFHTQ", "test": "OT_AR_ARELUC_AG_1440: Odyssey Thera (OT) 24-hour CHO-K1 Luciferase Assay for Agonist Androgen Response Element (ARE) (AID 2283379)", "method_in_brief": "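Agonist mode, 24 h exposure in CHO-K1 ARE-luciferase cells; values reflect luminescence induction over vehicle.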"}, "[2]": {"target": "Estrogen receptor beta (Homo sapiens) (UniProt Q92731)", "sequence (Q92731 whole entry, looked up, the tested form may be a part)": "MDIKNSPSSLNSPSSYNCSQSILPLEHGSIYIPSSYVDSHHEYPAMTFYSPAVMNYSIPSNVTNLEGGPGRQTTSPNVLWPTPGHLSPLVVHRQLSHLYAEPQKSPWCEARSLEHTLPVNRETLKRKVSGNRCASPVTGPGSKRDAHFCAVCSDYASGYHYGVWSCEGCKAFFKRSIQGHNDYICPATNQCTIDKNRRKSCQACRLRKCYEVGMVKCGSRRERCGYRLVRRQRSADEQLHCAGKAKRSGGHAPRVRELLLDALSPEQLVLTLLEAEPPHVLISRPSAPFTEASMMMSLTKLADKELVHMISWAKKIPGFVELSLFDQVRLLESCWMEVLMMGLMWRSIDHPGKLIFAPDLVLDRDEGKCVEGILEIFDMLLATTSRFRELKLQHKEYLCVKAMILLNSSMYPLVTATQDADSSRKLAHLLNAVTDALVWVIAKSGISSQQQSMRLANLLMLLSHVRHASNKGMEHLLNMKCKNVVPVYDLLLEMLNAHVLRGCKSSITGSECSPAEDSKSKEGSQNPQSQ", "test": "OT_ER_ERbERb_1440: Odyssey Thera (OT) 24-hour HEK293T Protein-Complementation Assay for Estrogen Receptor-beta/-beta Homodimer (AID 2283380)", "method_in_brief": "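Fluorescence increase, nuclear for agonists or whole-cell for antagonists, relative to DMSO vehicle, quantified by laser scanning cytometer after fixation and Draq5 staining. Readout from 24 h treatment of HEK293T cells carrying complementation-paired ER beta LBD (aa 310-547).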"}, "[3]": {"target": "Estrogen receptor (Homo sapiens) (UniProt P03372)", "sequence (P03372 whole entry, looked up)": "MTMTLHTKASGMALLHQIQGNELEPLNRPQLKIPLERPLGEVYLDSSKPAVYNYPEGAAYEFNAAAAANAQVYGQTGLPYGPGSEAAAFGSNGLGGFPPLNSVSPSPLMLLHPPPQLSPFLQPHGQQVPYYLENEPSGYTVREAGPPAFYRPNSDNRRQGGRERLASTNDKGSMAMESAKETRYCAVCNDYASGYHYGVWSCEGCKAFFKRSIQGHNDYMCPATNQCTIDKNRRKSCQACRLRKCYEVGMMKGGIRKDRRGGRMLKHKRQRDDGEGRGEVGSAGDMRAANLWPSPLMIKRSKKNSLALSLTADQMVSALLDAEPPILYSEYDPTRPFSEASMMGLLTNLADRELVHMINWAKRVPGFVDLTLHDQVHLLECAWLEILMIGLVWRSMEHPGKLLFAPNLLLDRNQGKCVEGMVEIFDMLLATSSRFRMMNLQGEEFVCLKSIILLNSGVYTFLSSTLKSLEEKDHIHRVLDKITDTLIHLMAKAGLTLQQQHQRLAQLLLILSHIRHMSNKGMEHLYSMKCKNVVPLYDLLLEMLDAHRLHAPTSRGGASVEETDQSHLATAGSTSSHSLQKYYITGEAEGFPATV", "test": "OT_ERa_GFPERaERE_0480: Odyssey Thera (OT) 8-hour HeLa Transcription Induction Assay for Estrogen Receptor (AID 2283381; active = hit-call score of the fitted dose curve at least 0.9, where 1 is the maximum; inactive = score below 0.9)", "method_in_brief": "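HeLa cells dosed with compound and imaged by fluorescence microscopy at 8 h; GFP induction from an ERE reporter quantified by high-content image analysis and fitted as gain of signal against DMSO baseline.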"}, "[4]": {"target": "Estrogen receptor (Homo sapiens) (UniProt P03372)", "test": "OT_ERa_GFPERaERE_0120: Odyssey Thera (OT) 2-hour HeLa Transcription Induction Assay for Estrogen Receptor (AID 2283382)", "method_in_brief": "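HeLa cells were dosed with test chemical and read 2 hours later for GFP-ERα/ERE-linked fluorescent protein induction by fluorescence microscopy. Gain-of-signal was fitted relative to DMSO baseline, quantified by high content image analysis.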"}, "[5]": {"target": "Retinoic acid receptor RXR-alpha (Homo sapiens) (UniProt P19793)", "sequence (P19793 whole entry, looked up, the tested form may be a part)": "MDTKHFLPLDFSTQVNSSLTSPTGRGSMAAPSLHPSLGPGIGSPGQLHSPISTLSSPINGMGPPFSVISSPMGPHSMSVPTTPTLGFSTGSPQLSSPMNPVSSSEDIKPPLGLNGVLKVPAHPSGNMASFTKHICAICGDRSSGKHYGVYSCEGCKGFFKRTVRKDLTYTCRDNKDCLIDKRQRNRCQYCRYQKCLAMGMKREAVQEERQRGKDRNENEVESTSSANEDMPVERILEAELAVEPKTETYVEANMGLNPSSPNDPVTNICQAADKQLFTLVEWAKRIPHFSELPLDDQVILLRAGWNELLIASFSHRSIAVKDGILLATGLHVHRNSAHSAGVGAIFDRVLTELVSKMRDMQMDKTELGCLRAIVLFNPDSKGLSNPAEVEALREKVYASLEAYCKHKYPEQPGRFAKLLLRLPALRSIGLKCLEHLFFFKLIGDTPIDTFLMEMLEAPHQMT", "test": "OT_NURR1_NURR1RXRa_1440: Odyssey Thera (OT) 24-hour HEK293T Protein Complementation Assay for Nurr1/retinoid X receptor (RXR) (AID 2283386)", "method_in_brief": "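HEK293T cells were dosed with compound and read 24 h later by fluorescence intensity in a protein-fragment complementation format, where Nurr1–RXRα interaction reconstitutes a split reporter. Activity was fitted as gain of signal relative to DMSO baseline.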"}, "[6]": {"target": "mouse Estrogen Receptor alpha (Era), Esr1 (gene 13982) (UniProt P19785)", "sequence (P19785 whole entry, looked up)": "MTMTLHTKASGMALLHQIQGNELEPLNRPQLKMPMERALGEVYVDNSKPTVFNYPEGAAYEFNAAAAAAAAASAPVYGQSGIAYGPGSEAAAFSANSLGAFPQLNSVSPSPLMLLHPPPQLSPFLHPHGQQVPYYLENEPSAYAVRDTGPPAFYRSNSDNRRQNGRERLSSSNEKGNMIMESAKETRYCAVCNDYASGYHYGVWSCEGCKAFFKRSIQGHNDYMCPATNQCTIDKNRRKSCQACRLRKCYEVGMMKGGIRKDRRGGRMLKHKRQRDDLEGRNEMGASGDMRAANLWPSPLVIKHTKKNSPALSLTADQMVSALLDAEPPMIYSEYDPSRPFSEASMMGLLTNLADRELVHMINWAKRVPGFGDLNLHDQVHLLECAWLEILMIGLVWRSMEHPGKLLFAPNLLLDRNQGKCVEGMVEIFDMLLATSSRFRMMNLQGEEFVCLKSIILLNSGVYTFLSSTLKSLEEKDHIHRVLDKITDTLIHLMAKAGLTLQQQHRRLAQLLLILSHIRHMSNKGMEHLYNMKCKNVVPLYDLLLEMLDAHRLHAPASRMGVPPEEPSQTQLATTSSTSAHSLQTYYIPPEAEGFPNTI", "test": "NVS_NR_mERa: NovaScreen (NVS) Nuclear Receptor Binding Assay for mouse Estrogen Receptor alpha (Era) (AID 2283378);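 also: hit means loss of bound radioligand signal relative to DMSO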", "method_in_brief": "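Test chemicals competed against a specific radioligand for binding to cell-free mouse Era. Duplicate wells at 25 uM were read 18 hours later by filter-based radiodetection, with loss of signal against DMSO scored as activity.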"}, "[7]": {"target": "Bile acid receptor (Homo sapiens) (UniProt Q96RI1)", "sequence (Q96RI1 whole entry, looked up, the tested form may be a part)": "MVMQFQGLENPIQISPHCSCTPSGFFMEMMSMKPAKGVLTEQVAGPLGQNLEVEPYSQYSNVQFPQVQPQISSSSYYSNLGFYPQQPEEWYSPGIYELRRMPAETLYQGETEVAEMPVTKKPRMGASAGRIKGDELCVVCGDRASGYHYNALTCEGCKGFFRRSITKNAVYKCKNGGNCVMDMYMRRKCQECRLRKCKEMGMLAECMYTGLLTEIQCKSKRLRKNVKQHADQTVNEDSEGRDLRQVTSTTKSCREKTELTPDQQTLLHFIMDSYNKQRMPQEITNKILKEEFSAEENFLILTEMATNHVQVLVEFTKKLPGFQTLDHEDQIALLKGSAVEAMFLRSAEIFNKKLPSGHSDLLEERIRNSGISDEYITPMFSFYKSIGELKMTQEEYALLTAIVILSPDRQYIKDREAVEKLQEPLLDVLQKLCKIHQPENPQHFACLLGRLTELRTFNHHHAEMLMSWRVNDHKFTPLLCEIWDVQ", "test": "OT_FXR_FXRSRC1_0480: Odyssey Thera (OT) 8-hour HEK293T Protein-Complementation Assay for Farnesoid X receptor/SRC-1 Co-activator (AID 2283383)", "method_in_brief": "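HEK293T cells expressing FXR and SRC-1 fused to reporter fragments were dosed with compound for 8 h; fluorescence from the reconstituted reporter marked co-activator recruitment. Gain of signal was fitted against the DMSO baseline.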"}, "[8]": {"target": "Peroxisome proliferator-activated receptor gamma (Homo sapiens) (UniProt P37231)", "sequence (P37231 whole entry, looked up, the tested form may be a part)": "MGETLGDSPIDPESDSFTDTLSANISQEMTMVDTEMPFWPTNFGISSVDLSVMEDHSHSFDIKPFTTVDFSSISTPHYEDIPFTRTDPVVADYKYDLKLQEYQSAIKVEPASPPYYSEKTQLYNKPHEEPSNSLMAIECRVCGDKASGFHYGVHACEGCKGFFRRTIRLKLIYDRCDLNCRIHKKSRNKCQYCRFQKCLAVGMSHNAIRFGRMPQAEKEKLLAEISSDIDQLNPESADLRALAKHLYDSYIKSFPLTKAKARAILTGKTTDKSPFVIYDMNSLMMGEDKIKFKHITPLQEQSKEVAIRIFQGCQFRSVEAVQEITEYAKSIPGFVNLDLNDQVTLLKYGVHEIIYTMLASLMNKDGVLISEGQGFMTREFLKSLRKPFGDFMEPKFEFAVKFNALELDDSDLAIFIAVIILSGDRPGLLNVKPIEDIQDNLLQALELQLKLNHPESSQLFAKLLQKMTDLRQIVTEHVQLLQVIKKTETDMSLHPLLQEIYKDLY", "test": "OT_PPARg_PPARgSRC1_1440: Odyssey Thera (OT) 24-hour Protein-Complementation Assay for Peroxisome Proliferator-activated Receptor Gamma/ SRC-1 Co-activator (AID 2283388)", "method_in_brief": "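Transient HEK293T, YFP fragments 1-158/159-239 (mutant IFP1/IFP2) fused to PPARg/SRC-1; 24 h dosing; fix 4% formaldehyde, Draq5; Opera imaging 488/635 nm; N/C ratio, gain vs DMSO.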"}, "[9]": {"target": "Retinoic acid receptor RXR-alpha (Homo sapiens) (UniProt P19793)", "test": "OT_NURR1_NURR1RXRa_0480: Odyssey Thera (OT) 8-hour HEK293T Protein Complementation Assay for Nurr1/retinoid X receptor (RXR) (AID 2283385)", "method_in_brief": "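HEK293T cells expressing Nurr1 and RXRα fused to reporter fragments were dosed with compound for 8 hours. Complex formation was read as fluorescence intensity and analysed as gain of signal against DMSO as baseline.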"}, "[10]": {"target": "Peroxisome proliferator-activated receptor gamma (Homo sapiens) (UniProt P37231)", "test": "OT_PPARg_PPARgSRC1_0480: Odyssey Thera (OT) 8-hour Protein-Complementation Assay for Peroxisome Proliferator-activated Receptor Gamma / SRC-1 Co-activator (AID 2283387)", "method_in_brief": "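Protein-fragment complementation of split Venus YFP reports PPARg/SRC-1 interaction in HEK293T (transfected 48 h before treatment), exposed 8 h. Readout: N/C fluorescence ratio at 488 nm from imaging, Draq5 for segmentation, positive fit relative to DMSO.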"}}, "note": "Records with an inconclusive call do not appear. The source made the active and inactive calls. The calls were made as follows, unless noted: active = hit-call score of the fitted dose curve at least 0.9, where 1 is the maximum; inconclusive = response in the unintended direction; inactive = score below 0.9."}
{"smiles": "COC(=O)c1cccc(C(=O)OC)c1", "values": [{"measurement": "AC50", "setting": "[1]", "result": "1.63 µM (active)"}, {"measurement": "outcome", "setting": "[2]", "result": "inactive"}, {"measurement": "outcome", "setting": "[3]", "result": "inactive"}, {"measurement": "outcome", "setting": "[4]", "result": "inactive"}, {"measurement": "outcome", "setting": "[5]", "result": "inactive"}]}
{"smiles": "CC/C=C\\CCOC(C)OCC", "note": "(stereo not drawn)", "values": [{"measurement": "outcome", "setting": "[6]", "result": "inactive"}]}
{"smiles": "O=C1OC2(c3ccc(O)cc3Oc3cc(O)ccc32)c2ccccc21", "values": [{"measurement": "AC50", "setting": "[6]", "result": "25 µM (active)"}, {"measurement": "outcome", "setting": "[2]", "result": "inactive"}, {"measurement": "outcome", "setting": "[3]", "result": "inactive"}, {"measurement": "outcome", "setting": "[4]", "result": "inactive"}, {"measurement": "AC50", "setting": "[7]", "result": "13.1 µM (active)"}, {"measurement": "outcome", "setting": "[8]", "result": "inactive"}]}
{"smiles": "CCCCCCCCOC(=O)c1ccc(O)cc1", "values": [{"measurement": "AC50", "setting": "[6]", "result": "1.72 µM (active)"}, {"measurement": "AC50", "setting": "[2]", "result": "5.35 µM (active)"}, {"measurement": "AC50", "setting": "[3]", "result": "3.7 µM (active)"}, {"measurement": "AC50", "setting": "[4]", "result": "3.43 µM (active)"}, {"measurement": "AC50", "setting": "[9]", "result": "74.7 µM (active)"}, {"measurement": "AC50", "setting": "[5]", "result": "92.8 µM (active)"}]}
{"smiles": "CN1CCc2cccc3c2[C@H]1Cc1ccc(O)c(O)c1-3", "values": [{"measurement": "AC50", "setting": "[6]", "result": "0.309 µM (active)"}, {"measurement": "outcome", "setting": "[2]", "result": "inactive"}, {"measurement": "outcome", "setting": "[3]", "result": "inactive"}, {"measurement": "outcome", "setting": "[4]", "result": "inactive"}, {"measurement": "outcome", "setting": "[10]", "result": "inactive"}, {"measurement": "outcome", "setting": "[8]", "result": "inactive"}]}
{"smiles": "CC(=O)C1C(=O)C=C(C)OC1=O", "note": "(stereo not drawn)", "values": [{"measurement": "outcome", "setting": "[6]", "result": "inactive"}, {"measurement": "outcome", "setting": "[2]", "result": "inactive"}, {"measurement": "outcome", "setting": "[3]", "result": "inactive"}, {"measurement": "outcome", "setting": "[4]", "result": "inactive"}, {"measurement": "outcome", "setting": "[7]", "result": "inactive"}, {"measurement": "outcome", "setting": "[9]", "result": "inactive"}, {"measurement": "outcome", "setting": "[5]", "result": "inactive"}, {"measurement": "outcome", "setting": "[10]", "result": "inactive"}]}
{"smiles": "CCCCCCCCCCCCOCCOS(=O)(=O)O", "values": [{"measurement": "AC50", "setting": "[6]", "result": "29.4 µM (active)"}, {"measurement": "AC50", "setting": "[3]", "result": "10 µM (active)"}, {"measurement": "AC50", "setting": "[4]", "result": "11 µM (active)"}, {"measurement": "outcome", "setting": "[9]", "result": "inactive"}, {"measurement": "outcome", "setting": "[10]", "result": "inactive"}, {"measurement": "outcome", "setting": "[8]", "result": "inactive"}]}
{"smiles": "CCCCCCC(C)O", "note": "(stereo not drawn)", "values": [{"measurement": "outcome", "setting": "[6]", "result": "inactive"}, {"measurement": "outcome", "setting": "[2]", "result": "inactive"}, {"measurement": "outcome", "setting": "[3]", "result": "inactive"}, {"measurement": "outcome", "setting": "[4]", "result": "inactive"}, {"measurement": "outcome", "setting": "[5]", "result": "inactive"}]}
{"smiles": "CC(=O)CC(=O)N(C)C", "values": [{"measurement": "outcome", "setting": "[6]", "result": "inactive"}, {"measurement": "outcome", "setting": "[2]", "result": "inactive"}, {"measurement": "outcome", "setting": "[3]", "result": "inactive"}, {"measurement": "outcome", "setting": "[4]", "result": "inactive"}, {"measurement": "outcome", "setting": "[5]", "result": "inactive"}]}
{"smiles": "CC(O)CN", "note": "(stereo not drawn)", "values": [{"measurement": "AC50", "setting": "[6]", "result": "6.65 µM (active)"}, {"measurement": "outcome", "setting": "[2]", "result": "inactive"}, {"measurement": "outcome", "setting": "[3]", "result": "inactive"}, {"measurement": "outcome", "setting": "[4]", "result": "inactive"}, {"measurement": "outcome", "setting": "[9]", "result": "inactive"}, {"measurement": "outcome", "setting": "[5]", "result": "inactive"}, {"measurement": "outcome", "setting": "[10]", "result": "inactive"}]}
{"smiles": "CC(C)(CO)CO", "values": [{"measurement": "outcome", "setting": "[1]", "result": "inactive"}, {"measurement": "outcome", "setting": "[2]", "result": "inactive"}, {"measurement": "outcome", "setting": "[3]", "result": "inactive"}, {"measurement": "outcome", "setting": "[4]", "result": "inactive"}, {"measurement": "outcome", "setting": "[9]", "result": "inactive"}, {"measurement": "outcome", "setting": "[5]", "result": "inactive"}]}
{"smiles": "Cc1cccc(O)c1", "values": [{"measurement": "outcome", "setting": "[6]", "result": "inactive"}, {"measurement": "outcome", "setting": "[2]", "result": "inactive"}, {"measurement": "outcome", "setting": "[3]", "result": "inactive"}, {"measurement": "outcome", "setting": "[4]", "result": "inactive"}, {"measurement": "outcome", "setting": "[9]", "result": "inactive"}]}
{"smiles": "CC1=CCC(C(C)(C)O)CC1", "note": "(stereo not drawn)", "values": [{"measurement": "outcome", "setting": "[1]", "result": "inactive"}, {"measurement": "outcome", "setting": "[3]", "result": "inactive"}, {"measurement": "outcome", "setting": "[4]", "result": "inactive"}, {"measurement": "outcome", "setting": "[7]", "result": "inactive"}, {"measurement": "outcome", "setting": "[9]", "result": "inactive"}, {"measurement": "outcome", "setting": "[5]", "result": "inactive"}, {"measurement": "outcome", "setting": "[10]", "result": "inactive"}, {"measurement": "outcome", "setting": "[8]", "result": "inactive"}]}
{"smiles": "CC12CCC(C1)C(C)(C)C2O", "note": "(stereo not drawn)", "values": [{"measurement": "outcome", "setting": "[6]", "result": "inactive"}, {"measurement": "outcome", "setting": "[2]", "result": "inactive"}, {"measurement": "outcome", "setting": "[3]", "result": "inactive"}, {"measurement": "outcome", "setting": "[4]", "result": "inactive"}, {"measurement": "outcome", "setting": "[9]", "result": "inactive"}, {"measurement": "outcome", "setting": "[5]", "result": "inactive"}, {"measurement": "outcome", "setting": "[8]", "result": "inactive"}]}
{"smiles": "O=S(=O)(O)c1cc(S(=O)(=O)O)c2c(N=Nc3ccccc3)c(O)ccc2c1", "values": [{"measurement": "outcome", "setting": "[2]", "result": "inactive"}, {"measurement": "outcome", "setting": "[3]", "result": "inactive"}, {"measurement": "outcome", "setting": "[4]", "result": "inactive"}, {"measurement": "outcome", "setting": "[7]", "result": "inactive"}]}
{"smiles": "CCCCCCOc1ccc(O)cc1", "values": [{"measurement": "AC50", "setting": "[6]", "result": "0.174 µM (active)"}, {"measurement": "outcome", "setting": "[1]", "result": "inactive"}, {"measurement": "AC50", "setting": "[2]", "result": "12 µM (active)"}, {"measurement": "AC50", "setting": "[3]", "result": "88.9 µM (active)"}, {"measurement": "AC50", "setting": "[4]", "result": "69.5 µM (active)"}, {"measurement": "outcome", "setting": "[9]", "result": "inactive"}, {"measurement": "outcome", "setting": "[5]", "result": "inactive"}]}
{"smiles": "CCC(C)(C)c1cc(O)c(C(C)(C)CC)cc1O", "values": [{"measurement": "outcome", "setting": "[6]", "result": "inactive"}]}
